{"source": "paper PMC7862700", "about": "“An all-to-all approach to the identification of sequence-specific readers for epigenetic DNA modifications on cytosine”", "assay_in_all_cases": "DAPPL (digital affinity profiling via proximity ligation, sequencing); 10 mM Tris-HCl pH 7.5, 50 mM NaCl, 1 mM DTT, 4% glycerol, room temperature, 30 min; GST-TFs on glutathione beads, 16-mer random dsDNA library, 0.1% formaldehyde crosslink after washing; high values mean tight binding", "key": {"HSF1": {"biological_target": "HSF1 (Homo sapiens, UniProt Q00613 1-529)", "sequence (Q00613 whole entry, the tested form may be a part)": "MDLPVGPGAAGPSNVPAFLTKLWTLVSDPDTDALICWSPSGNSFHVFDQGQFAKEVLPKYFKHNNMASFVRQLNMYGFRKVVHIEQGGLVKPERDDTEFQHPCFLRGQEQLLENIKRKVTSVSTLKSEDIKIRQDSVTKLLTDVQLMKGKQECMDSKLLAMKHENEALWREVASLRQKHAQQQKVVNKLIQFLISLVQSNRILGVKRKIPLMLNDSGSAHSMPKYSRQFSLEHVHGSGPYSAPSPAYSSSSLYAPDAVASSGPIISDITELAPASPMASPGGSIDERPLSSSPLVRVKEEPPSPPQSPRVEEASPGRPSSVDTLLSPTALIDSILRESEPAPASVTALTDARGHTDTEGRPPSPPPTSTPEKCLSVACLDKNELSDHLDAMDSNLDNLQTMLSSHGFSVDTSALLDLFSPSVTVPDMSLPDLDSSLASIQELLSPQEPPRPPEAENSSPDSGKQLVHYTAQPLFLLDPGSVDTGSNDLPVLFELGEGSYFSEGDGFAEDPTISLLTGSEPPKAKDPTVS", "settings": "protein: recombinant; tags: N-terminal GST; chain copies: 3; dsDNA, one strand shown", "method_in_brief": "(§1)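 After expression in yeast as GST fusions, human transcription factors were bound to glutathione beads, DNA-barcoded and mixed with a tag-only sample. The pools were incubated with 200 nmole of a 16-mer random double-stranded DNA library in Tris/NaCl/DTT/glycerol buffer (30 min, room temperature), washed and crosslinked with 0.1% formaldehyde. Proximity ligation with BsaI/T4 ligase ran for 1 h at 37 °C, before PCR amplification and sequencing on an Illumina NextSeq500. Binding signal is a hexamer's read frequency for a factor divided by its frequency for the tag-only sample.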"}, "SPIC": {"biological_target": "T1, SPIC (Homo sapiens, UniProt Q8N5J4 1-248)", "T1 sequence": "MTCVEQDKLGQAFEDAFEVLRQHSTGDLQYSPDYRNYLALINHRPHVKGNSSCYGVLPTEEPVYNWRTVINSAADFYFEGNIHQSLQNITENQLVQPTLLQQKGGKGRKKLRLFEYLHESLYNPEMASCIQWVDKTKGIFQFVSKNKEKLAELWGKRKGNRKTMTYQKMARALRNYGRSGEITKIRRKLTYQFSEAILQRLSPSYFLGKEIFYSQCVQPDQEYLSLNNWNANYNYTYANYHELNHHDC", "settings": "protein: recombinant; tags: N-terminal GST; dsDNA, one strand shown", "method_in_brief": "as §1"}, "ELK1": {"biological_target": "T2, ELK1 (Homo sapiens, UniProt P19419 1-428)", "T2 sequence": "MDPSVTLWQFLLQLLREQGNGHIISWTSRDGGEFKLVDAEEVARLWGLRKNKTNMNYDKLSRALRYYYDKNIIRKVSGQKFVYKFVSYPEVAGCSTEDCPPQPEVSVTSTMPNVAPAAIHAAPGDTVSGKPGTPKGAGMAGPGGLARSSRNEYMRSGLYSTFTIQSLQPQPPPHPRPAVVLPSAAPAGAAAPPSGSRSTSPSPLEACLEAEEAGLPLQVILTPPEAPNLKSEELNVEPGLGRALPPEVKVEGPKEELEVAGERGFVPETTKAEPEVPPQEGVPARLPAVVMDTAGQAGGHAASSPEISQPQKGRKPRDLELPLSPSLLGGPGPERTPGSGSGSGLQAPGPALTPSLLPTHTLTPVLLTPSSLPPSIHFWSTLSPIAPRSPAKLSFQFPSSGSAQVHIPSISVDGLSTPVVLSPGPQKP", "settings": "protein: recombinant; tags: N-terminal GST; dsDNA, one strand shown", "method_in_brief": "as §1"}, "GABPA": {"biological_target": "T3, GABPA (Homo sapiens, UniProt Q06546 1-454)", "T3 sequence": "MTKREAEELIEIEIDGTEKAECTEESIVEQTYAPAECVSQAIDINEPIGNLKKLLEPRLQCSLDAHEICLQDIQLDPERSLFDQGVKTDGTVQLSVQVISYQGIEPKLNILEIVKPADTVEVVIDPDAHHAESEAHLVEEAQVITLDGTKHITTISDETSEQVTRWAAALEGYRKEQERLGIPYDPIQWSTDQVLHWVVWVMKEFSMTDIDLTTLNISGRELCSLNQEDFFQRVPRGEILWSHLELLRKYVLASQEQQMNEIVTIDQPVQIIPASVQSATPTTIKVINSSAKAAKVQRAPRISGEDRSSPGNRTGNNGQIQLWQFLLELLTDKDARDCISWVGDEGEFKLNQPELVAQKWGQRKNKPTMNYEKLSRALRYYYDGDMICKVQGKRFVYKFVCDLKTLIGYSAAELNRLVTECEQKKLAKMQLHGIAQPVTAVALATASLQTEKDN", "settings": "protein: recombinant; tags: N-terminal GST; dsDNA, one strand shown", "method_in_brief": "as §1"}, "ELF1": {"biological_target": "ELF1 (Homo sapiens, UniProt P32519 1-619)", "sequence (P32519 whole entry)": "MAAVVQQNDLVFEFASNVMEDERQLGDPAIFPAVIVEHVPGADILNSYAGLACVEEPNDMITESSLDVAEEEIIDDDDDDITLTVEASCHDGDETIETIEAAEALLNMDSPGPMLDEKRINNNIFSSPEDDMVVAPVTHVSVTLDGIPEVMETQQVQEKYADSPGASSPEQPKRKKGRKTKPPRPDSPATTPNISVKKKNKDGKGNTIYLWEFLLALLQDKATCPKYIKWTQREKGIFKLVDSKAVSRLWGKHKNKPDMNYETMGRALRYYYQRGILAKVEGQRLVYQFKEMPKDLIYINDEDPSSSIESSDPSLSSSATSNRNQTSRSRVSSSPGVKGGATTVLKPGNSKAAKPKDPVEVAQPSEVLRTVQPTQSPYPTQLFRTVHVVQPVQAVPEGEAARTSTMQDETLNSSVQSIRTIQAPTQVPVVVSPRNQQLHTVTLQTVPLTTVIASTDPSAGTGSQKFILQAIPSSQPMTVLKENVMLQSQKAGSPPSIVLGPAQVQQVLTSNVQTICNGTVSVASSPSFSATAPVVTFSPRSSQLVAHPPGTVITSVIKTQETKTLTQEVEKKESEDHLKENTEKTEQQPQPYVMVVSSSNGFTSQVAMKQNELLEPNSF", "settings": "protein: recombinant; tags: N-terminal GST; dsDNA, one strand shown", "method_in_brief": "as §1"}, "ELK3": {"biological_target": "T4, ELK3 (Homo sapiens, UniProt P41970 1-407)", "T4 sequence": "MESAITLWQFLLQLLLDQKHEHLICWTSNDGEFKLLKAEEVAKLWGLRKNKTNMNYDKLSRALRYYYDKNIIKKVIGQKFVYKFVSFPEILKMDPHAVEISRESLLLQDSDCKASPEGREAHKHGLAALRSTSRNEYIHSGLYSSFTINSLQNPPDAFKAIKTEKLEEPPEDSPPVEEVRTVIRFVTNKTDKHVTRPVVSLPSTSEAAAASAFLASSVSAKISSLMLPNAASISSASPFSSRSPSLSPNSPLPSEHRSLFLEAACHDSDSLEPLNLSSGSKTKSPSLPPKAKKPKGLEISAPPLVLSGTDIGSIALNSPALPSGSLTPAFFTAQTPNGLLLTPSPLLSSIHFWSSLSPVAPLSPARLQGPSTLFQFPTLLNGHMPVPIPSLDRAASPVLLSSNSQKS", "settings": "protein: recombinant; tags: N-terminal GST; dsDNA, one strand shown", "method_in_brief": "as §1"}, "ELK4": {"biological_target": "T5, ELK4 (Homo sapiens, UniProt P28324-2 1-405)", "T5 sequence": "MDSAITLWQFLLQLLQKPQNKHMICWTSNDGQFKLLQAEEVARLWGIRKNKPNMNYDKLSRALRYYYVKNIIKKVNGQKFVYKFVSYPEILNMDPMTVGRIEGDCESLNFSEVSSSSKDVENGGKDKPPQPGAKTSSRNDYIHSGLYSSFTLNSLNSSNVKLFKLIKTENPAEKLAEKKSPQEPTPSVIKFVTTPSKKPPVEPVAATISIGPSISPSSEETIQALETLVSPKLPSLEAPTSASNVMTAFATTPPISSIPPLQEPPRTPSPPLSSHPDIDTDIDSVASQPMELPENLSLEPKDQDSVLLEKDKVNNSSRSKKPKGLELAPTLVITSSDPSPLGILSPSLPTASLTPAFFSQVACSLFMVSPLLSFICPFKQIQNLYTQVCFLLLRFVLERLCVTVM", "settings": "protein: recombinant; tags: N-terminal GST; dsDNA, one strand shown", "method_in_brief": "as §1"}, "ETV2": {"biological_target": "T6, ETV2 (Homo sapiens, UniProt O00321 1-342)", "T6 sequence": "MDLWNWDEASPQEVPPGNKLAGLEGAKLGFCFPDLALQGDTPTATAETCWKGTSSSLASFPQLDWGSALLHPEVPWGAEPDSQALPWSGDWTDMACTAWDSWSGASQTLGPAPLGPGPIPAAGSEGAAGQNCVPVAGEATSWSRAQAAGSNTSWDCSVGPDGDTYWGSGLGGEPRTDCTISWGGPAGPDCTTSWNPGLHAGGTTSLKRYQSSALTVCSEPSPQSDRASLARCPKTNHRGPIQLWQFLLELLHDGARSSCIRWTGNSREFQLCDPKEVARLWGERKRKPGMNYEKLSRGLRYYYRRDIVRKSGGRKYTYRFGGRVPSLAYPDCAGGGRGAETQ", "settings": "protein: recombinant; tags: N-terminal GST; dsDNA, one strand shown", "method_in_brief": "as §1"}, "CRX": {"biological_target": "CRX (Homo sapiens, UniProt O43186 1-299)", "sequence (O43186 whole entry)": "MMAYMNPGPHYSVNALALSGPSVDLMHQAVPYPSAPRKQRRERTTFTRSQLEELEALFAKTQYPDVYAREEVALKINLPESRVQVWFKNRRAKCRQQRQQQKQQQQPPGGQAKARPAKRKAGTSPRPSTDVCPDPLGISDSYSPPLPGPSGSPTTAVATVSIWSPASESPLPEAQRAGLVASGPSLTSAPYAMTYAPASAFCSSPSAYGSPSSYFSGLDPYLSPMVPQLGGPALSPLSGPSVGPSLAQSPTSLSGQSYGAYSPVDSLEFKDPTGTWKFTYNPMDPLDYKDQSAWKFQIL", "settings": "protein: recombinant; tags: N-terminal GST; dsDNA, one strand shown", "method_in_brief": "as §1"}, "ERF": {"biological_target": "T7, ERF (Homo sapiens, UniProt P50548 1-548)", "T7 sequence": "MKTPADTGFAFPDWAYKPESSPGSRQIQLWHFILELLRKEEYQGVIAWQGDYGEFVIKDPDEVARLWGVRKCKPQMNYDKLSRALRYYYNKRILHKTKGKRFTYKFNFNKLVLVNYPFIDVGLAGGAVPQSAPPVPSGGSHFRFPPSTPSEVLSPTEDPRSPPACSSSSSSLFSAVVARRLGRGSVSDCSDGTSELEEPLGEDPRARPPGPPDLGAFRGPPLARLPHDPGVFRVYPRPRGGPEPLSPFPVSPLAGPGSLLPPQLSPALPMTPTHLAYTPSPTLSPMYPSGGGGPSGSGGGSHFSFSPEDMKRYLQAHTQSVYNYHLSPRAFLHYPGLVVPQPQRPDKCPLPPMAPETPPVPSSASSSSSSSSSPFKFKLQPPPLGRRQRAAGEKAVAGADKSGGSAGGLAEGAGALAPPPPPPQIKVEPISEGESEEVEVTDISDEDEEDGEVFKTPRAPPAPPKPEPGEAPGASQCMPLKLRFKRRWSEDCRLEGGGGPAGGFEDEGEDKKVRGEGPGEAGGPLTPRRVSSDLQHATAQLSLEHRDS", "settings": "protein: recombinant; tags: N-terminal GST; dsDNA, one strand shown", "method_in_brief": "as §1"}, "SPDEF": {"biological_target": "T8, SPDEF (Homo sapiens, UniProt O95238 1-335)", "T8 sequence": "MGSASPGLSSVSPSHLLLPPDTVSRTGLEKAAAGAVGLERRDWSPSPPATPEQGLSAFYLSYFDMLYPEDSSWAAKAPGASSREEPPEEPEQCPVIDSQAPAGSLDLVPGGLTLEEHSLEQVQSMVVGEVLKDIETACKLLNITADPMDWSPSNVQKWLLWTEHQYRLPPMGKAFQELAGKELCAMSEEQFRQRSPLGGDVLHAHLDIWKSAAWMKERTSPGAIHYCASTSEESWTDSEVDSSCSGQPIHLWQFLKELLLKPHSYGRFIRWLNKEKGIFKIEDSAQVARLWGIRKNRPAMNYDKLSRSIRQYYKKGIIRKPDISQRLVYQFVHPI", "settings": "protein: recombinant; tags: N-terminal GST; dsDNA, one strand shown", "method_in_brief": "as §1"}, "ETV7": {"biological_target": "T9, ETV7 (Homo sapiens, UniProt Q9Y603 1-341)", "T9 sequence": "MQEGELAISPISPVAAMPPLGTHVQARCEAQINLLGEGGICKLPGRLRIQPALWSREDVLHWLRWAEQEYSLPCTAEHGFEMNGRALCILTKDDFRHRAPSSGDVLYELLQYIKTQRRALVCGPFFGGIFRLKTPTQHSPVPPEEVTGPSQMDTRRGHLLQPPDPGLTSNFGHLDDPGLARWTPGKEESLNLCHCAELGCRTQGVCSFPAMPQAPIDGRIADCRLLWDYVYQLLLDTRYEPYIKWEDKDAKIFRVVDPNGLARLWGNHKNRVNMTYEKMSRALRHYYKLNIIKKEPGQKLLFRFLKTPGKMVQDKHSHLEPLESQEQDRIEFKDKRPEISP", "settings": "protein: recombinant; tags: N-terminal GST; dsDNA, one strand shown", "method_in_brief": "as §1"}, "ETV3": {"biological_target": "T10, ETV3 (Homo sapiens, UniProt P41162-2 1-143)", "T10 sequence": "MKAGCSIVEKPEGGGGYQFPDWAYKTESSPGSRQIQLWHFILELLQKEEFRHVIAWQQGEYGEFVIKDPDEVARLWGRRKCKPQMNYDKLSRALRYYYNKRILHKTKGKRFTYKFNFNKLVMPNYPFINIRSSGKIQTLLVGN", "settings": "protein: recombinant; tags: N-terminal GST; dsDNA, one strand shown", "method_in_brief": "as §1"}}, "data": [{"sequence": "TGTAGA", "values": [{"measurement": "binding signal", "setting": "HSF1", "result": "1.12 fold enrichment (6-mer frequency, TF over GST control)"}, {"measurement": "binding signal", "setting": "SPIC", "result": "1.1 fold enrichment (6-mer frequency, TF over GST control)"}]}, {"sequence": "CAGAAG", "values": [{"measurement": "binding signal", "setting": "HSF1", "result": "1.32 fold enrichment (6-mer frequency, TF over GST control)"}]}, {"sequence": "TCGAGG", "values": [{"measurement": "binding signal", "setting": "HSF1", "result": "1.04 fold enrichment (6-mer frequency, TF over GST control)"}]}, {"sequence": "GAGAAG", "values": [{"measurement": "binding signal", "setting": "HSF1", "result": "1.22 fold enrichment (6-mer frequency, TF over GST control)"}]}, {"sequence": "CGCGAA", "values": [{"measurement": "binding signal", "setting": "ELK1", "result": "1.04 fold enrichment (6-mer frequency, TF over GST control)"}, {"measurement": "binding signal", "setting": "GABPA", "result": "1.01 fold enrichment (6-mer frequency, TF over GST control)"}, {"measurement": "binding signal", "setting": "ELF1", "result": "1.03 fold enrichment (6-mer frequency, TF over GST control)"}, {"measurement": "binding signal", "setting": "ELK3", "result": "1.05 fold enrichment (6-mer frequency, TF over GST control)"}, {"measurement": "binding signal", "setting": "HSF1", "result": "1.76 fold enrichment (6-mer frequency, TF over GST control)"}, {"measurement": "binding signal", "setting": "SPIC", "result": "1.02 fold enrichment (6-mer frequency, TF over GST control)"}, {"measurement": "binding signal", "setting": "ELK4", "result": "1.08 fold enrichment (6-mer frequency, TF over GST control)"}, {"measurement": "binding signal", "setting": "ETV2", "result": "1.11 fold enrichment (6-mer frequency, TF over GST control)"}, {"measurement": "binding signal", "setting": "CRX", "result": "1.05 fold enrichment (6-mer frequency, TF over GST control)"}, {"measurement": "binding signal", "setting": "ERF", "result": "1.01 fold enrichment (6-mer frequency, TF over GST control)"}, {"measurement": "binding signal", "setting": "SPDEF", "result": "1.01 fold enrichment (6-mer frequency, TF over GST control)"}, {"measurement": "binding signal", "setting": "ETV7", "result": "1.1 fold enrichment (6-mer frequency, TF over GST control)"}, {"measurement": "binding signal", "setting": "ETV3", "result": "1.01 fold enrichment (6-mer frequency, TF over GST control)"}]}]}
